PubChem BioAssay (NCI)
About 83,000 compounds went through this panel and 20% of them were active in at least one assay; those are over-represented in the sample as a whole.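 The test compound was applied at a single concentration to cells in 96-well plates for 48 hours, and percent growth was recorded.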 Active and inactive are the calls of the source. How the source made its calls: active means growth percent below 10; inactive means the rest.

How the values were obtained:
Assay in all cases: NCI-60 one-dose screen, 48 h (100 = growth as untreated, 0 = no growth, -100 = all killed)
Conditions in all cases: 10 µM unless noted
SR leukemia = system: SR leukemia
RPMI-8226 leukemia = system: RPMI-8226 leukemia
OVCAR-8 ovarian = system: OVCAR-8 ovarian
OVCAR-5 ovarian = system: OVCAR-5 ovarian
OVCAR-4 ovarian = system: OVCAR-4 ovarian
SK-OV-3 ovarian = system: SK-OV-3 ovarian
IGROV1 ovarian = system: IGROV1 ovarian
OVCAR-3 ovarian = system: OVCAR-3 ovarian
HS 578T breast = system: HS 578T breast
NCI/ADR-RES ovarian = system: NCI/ADR-RES ovarian
T-47D breast = system: T-47D breast
BT-549 breast = system: BT-549 breast
MDA-MB-435 melanoma = system: MDA-MB-435 melanoma
SW-620 colon = system: SW-620 colon
MCF7 breast = system: MCF7 breast
HCT-116 colon = system: HCT-116 colon
HCC-2998 colon = system: HCC-2998 colon
KM12 colon = system: KM12 colon

Measured: growth

CCOC(=O)c1c(C)nn(CC(O)c2ccccc2)c1NC(=O)Nc1cccc(F)c1 (centres undefined)
inactive: SR leukemia 93% | RPMI-8226 leukemia 80.8% | OVCAR-8 ovarian 93.1% | OVCAR-5 ovarian 84.8% | OVCAR-4 ovarian 83.6% | SK-OV-3 ovarian 85.2% | IGROV1 ovarian 90% | OVCAR-3 ovarian 95.6% | HS 578T breast 71.4% | NCI/ADR-RES ovarian 90.9% | T-47D breast 81.8% | BT-549 breast 96.4% | MDA-MB-435 melanoma 86.8% | SW-620 colon 82.7% | MCF7 breast 81.4% | HCT-116 colon 84% | HCC-2998 colon 94.6% | KM12 colon 82.9%

COc1cccc(/C=C/C(=O)c2cc3c(N)c(C(=O)Nc4cccc(Cl)c4C)sc3nc2C)c1
inactive: OVCAR-4 ovarian 38.1% | SK-OV-3 ovarian 14.7%
active: SR leukemia 7.93% | RPMI-8226 leukemia -32.6% | OVCAR-8 ovarian -33.4% | OVCAR-5 ovarian 7.92% | IGROV1 ovarian -18.7% | OVCAR-3 ovarian -60.5% | HS 578T breast 4.67% | NCI/ADR-RES ovarian -3.64% | T-47D breast 9.1% | BT-549 breast -22.3% | MDA-MB-435 melanoma -20.4% | SW-620 colon -28.7% | MCF7 breast 3.5% | HCT-116 colon -34.2% | HCC-2998 colon -79.8% | KM12 colon -19.6%

O=C(O)c1cccc(N/C=C/C(=O)c2cc3cc(Br)ccc3oc2=O)c1
inactive: SR leukemia 105% | RPMI-8226 leukemia 101% | OVCAR-8 ovarian 105% | OVCAR-5 ovarian 98.8% | OVCAR-4 ovarian 95.1% | SK-OV-3 ovarian 98.9% | IGROV1 ovarian 106% | OVCAR-3 ovarian 95.8% | HS 578T breast 94.7% | NCI/ADR-RES ovarian 104% | T-47D breast 90.5% | BT-549 breast 86.1% | MDA-MB-435 melanoma 96.5% | SW-620 colon 98.1% | MCF7 breast 88.4% | HCT-116 colon 93.3% | HCC-2998 colon 105% | KM12 colon 95.8%

COc1cc(-c2nc(NC(C)=O)sc2-c2ccnc(NCCNS(=O)(=O)c3ccccc3)n2)ccc1Cl
inactive: SR leukemia 13.1% | RPMI-8226 leukemia 13.8% | OVCAR-8 ovarian 37.6% | OVCAR-5 ovarian 84.9% | OVCAR-4 ovarian 61.6% | SK-OV-3 ovarian 26.9% | IGROV1 ovarian 51.6% | OVCAR-3 ovarian 25.7% | HS 578T breast 27.3% | NCI/ADR-RES ovarian 93.2% | T-47D breast 41.8% | SW-620 colon 33.3% | HCT-116 colon 12.2% | HCC-2998 colon 73.2% | KM12 colon 25.6%
active: BT-549 breast -8.24% | MDA-MB-435 melanoma -62.3%

CCCCC(=O)Nc1ncc(Cc2ccccc2Cl)s1
inactive: SR leukemia 25.8% | RPMI-8226 leukemia 49.2% | OVCAR-8 ovarian 49% | OVCAR-5 ovarian 59% | OVCAR-4 ovarian 68.1% | SK-OV-3 ovarian 63.3% | IGROV1 ovarian 45.4% | OVCAR-3 ovarian 30.1% | HS 578T breast 31.3% | NCI/ADR-RES ovarian 23.7% | T-47D breast 34.1% | BT-549 breast 47.1% | SW-620 colon 24.5% | MCF7 breast 17.8% | HCT-116 colon 21.2% | HCC-2998 colon 52.6% | KM12 colon 25.2%
active: MDA-MB-435 melanoma -31.8%

O=C1C(Cl)=C(NCCN2CCOCC2)C(=O)c2ncccc21
inactive: RPMI-8226 leukemia 20.4% | OVCAR-8 ovarian 31.1% | OVCAR-4 ovarian 95.8% | SK-OV-3 ovarian 41.5% | NCI/ADR-RES ovarian 67.8% | MDA-MB-435 melanoma 102% | HCC-2998 colon 31.8% | KM12 colon 62.9%
active: SR leukemia -17.9% | OVCAR-5 ovarian -22.8% | IGROV1 ovarian -58.8% | OVCAR-3 ovarian -63.5% | HS 578T breast 1.02% | T-47D breast -40.8% | BT-549 breast -91.5% | SW-620 colon -29.5% | MCF7 breast -50% | HCT-116 colon -51.9%

COc1cc2nc(Nc3cccc(F)c3)nc(Nc3cc(C)[nH]n3)c2cc1OC
active: SR leukemia -9.83% [20 µM] | RPMI-8226 leukemia -41.7% [20 µM] | OVCAR-8 ovarian -42.5% [20 µM] | OVCAR-5 ovarian -100% [20 µM] | OVCAR-4 ovarian -88.2% [20 µM] | SK-OV-3 ovarian -90% [20 µM] | IGROV1 ovarian -96.1% [20 µM] | OVCAR-3 ovarian -80.2% [20 µM] | HS 578T breast -59.3% [20 µM] | NCI/ADR-RES ovarian -57.8% [20 µM] | T-47D breast -45.8% [20 µM] | BT-549 breast -83.8% [20 µM] | MDA-MB-435 melanoma -88.7% [20 µM] | SW-620 colon -58.9% [20 µM] | MCF7 breast -66% [20 µM] | HCT-116 colon -68.2% [20 µM] | HCC-2998 colon -88.3% [20 µM] | KM12 colon -69.2% [20 µM]

CC[C@H](Nc1nc(N)nc(C)c1C#N)c1nc2cccc(NCCCCCC(=O)NO)c2c(=O)n1-c1ccccc1
active: IGROV1 ovarian 9.52% | T-47D breast 1.28%
inactive: SR leukemia 67.9% | RPMI-8226 leukemia 62% | OVCAR-8 ovarian 68.5% | OVCAR-5 ovarian 44.2% | OVCAR-4 ovarian 76.1% | SK-OV-3 ovarian 53.1% | OVCAR-3 ovarian 40.8% | HS 578T breast 13.2% | NCI/ADR-RES ovarian 96.2% | BT-549 breast 39.4% | MDA-MB-435 melanoma 64.1% | SW-620 colon 68.3% | MCF7 breast 31.5% | HCT-116 colon 71.3% | HCC-2998 colon 87% | KM12 colon 80.3%

C=C(c1ccc(C(=O)O)cn1)c1cc2c(cc1C)C(C)(C)CCC2(C)C
inactive: SR leukemia 82.7% | RPMI-8226 leukemia 66.5% | OVCAR-8 ovarian 83.7% | OVCAR-5 ovarian 121% | OVCAR-4 ovarian 85.2% | SK-OV-3 ovarian 75.5% | IGROV1 ovarian 98.9% | OVCAR-3 ovarian 87.6% | HS 578T breast 69.5% | NCI/ADR-RES ovarian 83.6% | T-47D breast 81.5% | BT-549 breast 86.4% | MDA-MB-435 melanoma 92.6% | SW-620 colon 117% | MCF7 breast 65.6% | HCT-116 colon 82.3% | HCC-2998 colon 126% | KM12 colon 86.1%

C/C(=C(\c1ccc(OCCN2CCCCCC2)cc1)c1ccc(OC(=O)Cc2ccccc2)cc1)c1ccc(Cl)cc1
active: SR leukemia -44.9% | RPMI-8226 leukemia -40.2% | OVCAR-8 ovarian 9.9% | SW-620 colon -34.7% | MCF7 breast 3.78% | HCT-116 colon 4.58%
inactive: OVCAR-5 ovarian 67.6% | OVCAR-4 ovarian 36.7% | SK-OV-3 ovarian 60.7% | IGROV1 ovarian 64.5% | OVCAR-3 ovarian 19.8% | HS 578T breast 23.4% | NCI/ADR-RES ovarian 56.6% | T-47D breast 10% | BT-549 breast 67.5% | MDA-MB-435 melanoma 41.6% | HCC-2998 colon 13.6% | KM12 colon 22.1%

COC(=O)c1c2c(c(C)[n+]([O-])c1C)C(=O)C=CC2=O
active: RPMI-8226 leukemia -24.8% | OVCAR-8 ovarian -6.72% | OVCAR-5 ovarian -61.1% | OVCAR-4 ovarian -16.6% | IGROV1 ovarian -38.2% | OVCAR-3 ovarian -8.77% | HS 578T breast 0.0938% | NCI/ADR-RES ovarian -19.8% | T-47D breast -12.6% | BT-549 breast -90.3% | MDA-MB-435 melanoma -61.4% | SW-620 colon -19.5% | MCF7 breast -59.4% | HCT-116 colon -14% | HCC-2998 colon -61.3% | KM12 colon 4.57%
inactive: SR leukemia 20.2% | SK-OV-3 ovarian 90.3%

COc1ccccc1NC(=O)c1ccc(/C=C/C(=O)c2nccn2C)cc1
active: SR leukemia -18.2% | RPMI-8226 leukemia -35% | OVCAR-8 ovarian 4.61% | OVCAR-5 ovarian -80.9% | OVCAR-4 ovarian -34.8% | IGROV1 ovarian -56.5% | OVCAR-3 ovarian -90.9% | NCI/ADR-RES ovarian 5.75% | T-47D breast -15.8% | BT-549 breast -63.5% | MDA-MB-435 melanoma -75.7% | SW-620 colon -77.7% | HCT-116 colon -84.9% | HCC-2998 colon -85.9% | KM12 colon -73.9%
inactive: SK-OV-3 ovarian 15.8% | HS 578T breast 35.5%

CCC(CC)(N(CC(=O)O)CC(=O)O)C(CC)(CC)N(CC(=O)O)CC(=O)O
inactive: SR leukemia 93.7% | RPMI-8226 leukemia 82.7% | OVCAR-8 ovarian 101% | OVCAR-5 ovarian 117% | OVCAR-4 ovarian 101% | SK-OV-3 ovarian 104% | IGROV1 ovarian 116% | OVCAR-3 ovarian 121% | HS 578T breast 118% | NCI/ADR-RES ovarian 107% | T-47D breast 96.3% | BT-549 breast 117% | MDA-MB-435 melanoma 126% | SW-620 colon 112% | MCF7 breast 100% | HCT-116 colon 110% | HCC-2998 colon 98.1% | KM12 colon 120%

N#Cc1c(-c2ccccc2)c(C#N)c2c(C#N)c(N)nn2c1N
active: SR leukemia 2.65% | MDA-MB-435 melanoma -39.6%
inactive: RPMI-8226 leukemia 21.2% | OVCAR-8 ovarian 61.1% | OVCAR-5 ovarian 78% | OVCAR-4 ovarian 57.7% | SK-OV-3 ovarian 62.2% | IGROV1 ovarian 31.9% | OVCAR-3 ovarian 15.5% | HS 578T breast 27.4% | NCI/ADR-RES ovarian 29.9% | T-47D breast 19.6% | BT-549 breast 47.4% | SW-620 colon 25.4% | MCF7 breast 15.9% | HCT-116 colon 24.2% | HCC-2998 colon 61.4% | KM12 colon 24.4%

C/C(=N\Nc1nc(C)cs1)c1cc2ccccc2o1
inactive: SR leukemia 109% | RPMI-8226 leukemia 88.5% | OVCAR-8 ovarian 93.3% | OVCAR-5 ovarian 103% | OVCAR-4 ovarian 94.2% | SK-OV-3 ovarian 105% | IGROV1 ovarian 75.8% | OVCAR-3 ovarian 94.1% | HS 578T breast 88.8% | NCI/ADR-RES ovarian 102% | T-47D breast 21.4% | BT-549 breast 99.3% | MDA-MB-435 melanoma 105% | SW-620 colon 100% | MCF7 breast 74.2% | HCT-116 colon 79.3% | HCC-2998 colon 112% | KM12 colon 95.5%

N#Cc1c(-c2ccccc2)nc2c(c(-c3ccccc3)nn2-c2ccccc2)c1-c1ccc(N2CCOCC2)cc1
inactive: SR leukemia 24.5% | RPMI-8226 leukemia 76% | OVCAR-8 ovarian 99% | OVCAR-5 ovarian 102% | OVCAR-4 ovarian 103% | SK-OV-3 ovarian 108% | IGROV1 ovarian 87.7% | OVCAR-3 ovarian 96% | HS 578T breast 104% | NCI/ADR-RES ovarian 94.6% | T-47D breast 96.7% | BT-549 breast 99.8% | MDA-MB-435 melanoma 90.5% | SW-620 colon 45.6% | MCF7 breast 57.6% | HCT-116 colon 65.5% | HCC-2998 colon 107% | KM12 colon 95.7%

CCCCCCC(CCCC)COC(=O)c1ccc(Cl)cc1 (centres undefined)
inactive: SR leukemia 99.1% | RPMI-8226 leukemia 108% | OVCAR-8 ovarian 109% | OVCAR-5 ovarian 115% | OVCAR-4 ovarian 99.4% | SK-OV-3 ovarian 107% | IGROV1 ovarian 111% | OVCAR-3 ovarian 114% | HS 578T breast 109% | NCI/ADR-RES ovarian 115% | T-47D breast 103% | BT-549 breast 107% | MDA-MB-435 melanoma 107% | SW-620 colon 109% | MCF7 breast 101% | HCT-116 colon 104% | HCC-2998 colon 121% | KM12 colon 108%
